S2 tox = Viability Counterscreen for Primary qHTS for Inhibitors of ATXN expression; AID 651635, 2014; S2 cells (HEK-293 line with an ATXN2-luciferase reporter) viability, CellTiter-Fluor protease fluorescence, 24 h; Potency, µM (highest dose often 56.7 µM), usual class: cytotoxic; 400,000 compounds, 0.49% hits; note: potency is the fitted concentration of half-maximal effect; nearly all actives have a fitted effect of over 40% in size
ATXN2 expr inh = Primary qHTS for Inhibitors of ATXN expression | 360,000 compounds, 0.72% hits | HEK-293 ATXN2-luciferase reporter, luminescence, 24 h | AID 1745845, 2022 | Potency, µM (titrated, usually from 57 µM), for inactives: at the top dose activity change, negative = inhibition, actives largely listed as inhibitors; note: potency is the fitted concentration of half-maximal effect; % is set by controls: 0 for no effect and ±100 for the full control effect; nearly all actives have a fitted effect of over 55% in size
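ATXN2-luciferase reporter cells (luciferase flanked by upstream and downstream ATXN2 gene portions) were treated 24 h at 37 °C with compounds at up to 57 uM. SteadyGlo luminescence gave expression; GF-AFC fluorescence gave viability.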
HepG2 tox = qHTS for Inhibitors of TGF-b: Cytotox Counterscreen | HepG2 CAGA-GFP viability, ATP luminescence, 18 h | 410,000 compounds, 0.76% hits | Potency, µM (series often up to 46.1 µM), inactives show top-dose activity change, negative = cytotoxicity, actives largely listed as cytotoxic | AID 588856, 2011; note: potency is the fitted concentration of half-maximal effect
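HepG2 CAGA-GFP cells (1000/well, DMEM with 1% FBS) received compound, then TGF-beta at 500 pg/mL final, and were incubated 18 hours at 37 degrees C. Viability was read by CellTiter-Glo luminescence. Media-only wells were set as complete cell-killing and DMSO as no toxicity.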
DRD3 agonist = qHTS of D3 Dopamine Receptor Agonist: qHTS | D3R DiscoveRx beta-arrestin cells, luminescence, 90 min | max activation, % | 410,000 compounds, 0.58% hits; in the data active = max activation above about 30%; note: 0% is about no effect
Target sequence (P35462 whole entry, looked up): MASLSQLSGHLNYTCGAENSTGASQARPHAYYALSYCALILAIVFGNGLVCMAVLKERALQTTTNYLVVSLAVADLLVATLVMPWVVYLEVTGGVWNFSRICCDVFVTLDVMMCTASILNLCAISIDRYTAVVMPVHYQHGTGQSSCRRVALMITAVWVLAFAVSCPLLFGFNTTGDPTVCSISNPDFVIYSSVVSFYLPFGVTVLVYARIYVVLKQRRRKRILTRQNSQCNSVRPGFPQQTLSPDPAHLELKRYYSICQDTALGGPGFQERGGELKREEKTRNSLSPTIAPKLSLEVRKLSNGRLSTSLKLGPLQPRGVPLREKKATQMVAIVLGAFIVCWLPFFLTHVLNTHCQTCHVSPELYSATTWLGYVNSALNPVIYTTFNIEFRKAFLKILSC
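Agonist-mode cell screen: cells plated at 1500/well and incubated overnight at 37 °C, then exposed to library compounds for 90 min at 37 °C. Detection reagent was added for 30–60 min at room temperature, and luminescence was read.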
TGFb SMAD3 inh = qHTS for Inhibitors of TGF-b; HepG2 CAGA-GFP TGF-b/SMAD3 reporter, GFP fluorescence, 18 h; TGF-beta stimulated, 500 pg/mL final; 410,000 compounds, 1.2% hits; Potency, µM (highest dose often 46.1 µM), inactives show at the highest dose activity, negative = inhibition, hits mostly inhibitors; note: potency is the fitted concentration of half-maximal effect; % is set by controls: 0 for no effect and ±100 for the full control effect; nearly all actives have a fitted effect of over 65% in size
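TGF-beta reporter screen: HEPG2 CAGA-GFP, 1% FBS, 500 pg/mL TGF-beta final, 18 h; per-cell GFP summed per well; curves fitted and categorized by class.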
DRD3 antagonist = qHTS of D3 Dopamine Receptor Antagonist: qHTS; D(3) dopamine receptor (Homo sapiens), P35462; D3R cells, DiscoveRx beta-arrestin luminescence, antagonist mode; active compounds read low; max response, negative = inhibition, %; 360,000 compounds, 2.5% hits; AID 652054, 2013; in the data active = max response below about -50%; inconclusive = no clear call, values can overlap the other calls; note: % is set by controls: 0 for no effect and ±100 for the full control effect
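Cells plated overnight at 1500 cells/well, then exposed to library compounds with dopamine controls for 90 minutes at 37 degrees C. DiscoveRx reagent added for 30–60 minutes at room temperature; luminescence read, quantitative HTS format.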
An asterisk follows results filed as active; i = inactive; ? = inconclusive; . = no result given; ! = not active in a repeat; [ ] = another dose, or the depositor's remark. Shown are actives, neighbours in structure and some others; about 4.8% of the full set was active somewhere. Unless noted, calls come from the whole dose curve; as a rule, active = well fitted curve in the direction sought with a large enough effect; inconclusive = small, poorly fitted or top-dose-only effect, or another doubt; inactive = no such curve, though single readings can be large; an effect the other way counts as inactive or inconclusive.

SMILES	S2 tox	ATXN2 expr inh	HepG2 tox	DRD3 agonist	TGFb SMAD3 inh	DRD3 antagonist
COc1cc(C2C(C(=O)Nc3ccccc3C)=C(C)Nc3nc(SCc4cc(C)ccc4C)nn32)ccc1O (configuration not stated)	.	.	7.1µM*	5	10µM*	.
COc1ccc(OC)c(NC(=O)COCc2cc(-c3ccco3)on2)c1	.	.	-3%	-11	0%	.
CCOC(=O)C1CCCN(Cc2ccc(OC)cc2OC)C1 (configuration not stated)	.	.	-4%	-8	?	-52*
CN(C)c1ccc(/C=C2/CCCc3c2nc2ccccc2c3C(=O)O)cc1	.	.	-1%	.	-23%	.
Cc1ccccc1OCCNc1cc(N2CCN(CCO)CC2)ccc1[N+](=O)[O-]	?	-20%	-35%	-14	-9%	-64*
CCC(C)(C)C1CCc2[nH]nc(C(=O)N/N=C(\C)c3ccco3)c2C1 (configuration not stated)	?	-33%	-66%	-12	14µM*	?
COc1cccc(C(=O)NCCc2csc(-c3ccc(Cl)cc3)n2)c1	?	?	-28%	15	13µM*	.
O=C(C[n+]1ccccc1Cl)c1cccc([N+](=O)[O-])c1	.	.	-46%	.	-29%	.
COc1ccc(NC(=S)N=Nc2c(O)[nH]c3ccccc23)cc1	?	.	-22%	-7	6.3µM*	-10
Cc1cc(C)c(OCCCNC2CCCC2)c(Br)c1	i	-38%	-31%	-18	1%	-53*
CSc1ccccc1OC1CCN(Cc2ccccc2)CC1	i	-9%	-14%	-33	-3%	-92*
O=C(C1CCCN(S(=O)(=O)c2cccc3nsnc23)C1)N1CCN(c2ccccc2)CC1 (configuration not stated)	?	?	-3%	0	?	.
Cc1cccc(CN2CC34C=CC(CC3S2(=O)=O)O4)c1 (configuration not stated)	.	.	3%	.	2%	.
COc1ccc(NC(=O)CCS(=O)(=O)c2nc(-c3cccs3)cc(C(F)(F)F)n2)cc1OC	.	.	-106%	-15	16µM*	.
CC(C)CNS(=O)(=O)c1ccc(CCC(=O)Nc2cc(Cl)ccc2Oc2ccccc2)cc1	i	-32%	-19%	1	-2%	10
CCc1nc2ccccc2c(C(=O)Oc2cccc3cccnc23)c1C	i	11%	-21%	19	0%	38
CCC1Nc2ncnc(N3CCCCC3)c2N(Cc2ccc(Cl)cc2)C1=O (configuration not stated)	?	?	-1%	-19	?	-65*!
c1nc(CCO[C@H]2CCCCO2)cc2cc3c(cc12)OCO3	i	11µM*	-15%	8	10%	19
Cc1cc(C)c2sc(N(CCCN(C)C)C(=O)c3ccc(Br)s3)nc2c1	11µM*	8.9µM*	-78%	-7	?	-20
O=C(Nc1nnc(-c2ccc3c(c2)CCCC3)o1)c1c(F)cccc1F	i	-2%	-11%	0	3%	-6
CCOc1ccc(-c2nc(N)ncc2Oc2ccccc2Br)c(O)c1	i	-7%	11µM*	0	?	0
CCOC(=O)c1sc2ccccc2c1S(=O)(=O)Nc1cccc(C(F)(F)F)c1	i	0%	-29%	5	?	.
Cc1ccc(S(=O)(=O)NNc2nc3ccccc3nc2C(F)(F)F)cc1	i	1%	-28%	0	?	-54*
Cc1c(C(=O)N2CCOCC2)oc2c1-c1nn(CC(=O)NCc3cccc(Cl)c3)cc1CC2	.	.	-3%	3	-17%	.
COc1ccc2[nH]cc(C(=O)CCl)c2c1	16µM*	?	-107%	-4	?	-6
SMILES	S2 tox	ATXN2 expr inh	HepG2 tox	DRD3 agonist	TGFb SMAD3 inh	DRD3 antagonist
CCCN1C(=O)/C(=C2\SC(N3CCCCC3)=NC2=O)c2ccccc21	?	53%	-17%	-2	-3%	31
CNC(=S)N/N=C/c1ccc(-c2cccc(C(=O)O)c2)o1	i	40%	11µM*	0	18%	10
Cc1ccc(-c2ccc(=O)n(CC(=O)Nc3ccc(C(C)C)cc3)n2)cc1	?	-21%	-41%	1	-48%	.
Cc1oc(-c2ccc(Cl)cc2)nc1CN1CCC(C(=O)N2CCN(Cc3ccccc3)CC2)CC1	?	?	-25%	-6	-23%	-77*
O=C1N[C@H](Cc2ccccc2)COC(=O)[C@H](Cc2ccc(F)cc2)C/C=C\C[C@@H]1CC(=O)N(CCO)Cc1ccccc1	?	?	-10%	-40	?	-57*
Cc1nn(-c2ccccc2)c(C)c1/C=N/n1c(-c2ccccc2Br)n[nH]c1=S	i	32%	22%	-1	?	-19
O=C1C=CC(=O)N1c1ccccc1N1C(=O)C=CC1=O	35µM*	?	-95%	-38	?	-113*
O=C(CN1C(=O)c2ccccc2S1(=O)=O)c1ccc(F)cc1	i	.	3%	-11	3%	-5
Cc1cc(C)cc(-n2c(SCC(=O)Nc3ccccc3F)nc3c(oc4ccccc43)c2=O)c1	i	-1%	-4%	5	-3%	.
COc1ccc(N2CCN(C(=S)Nc3cc(C)ccc3C)CC2)cc1	i	-3%	0%	4	-4%	-19
COc1ccccc1N1CCN(CC(=O)Nc2cc(F)ccc2C)CC1	i	-11%	-20%	-1	-9%	-83*
C=CC[C@H](c1ccc(F)cc1)N(CC(C)C)S(=O)(=O)C=C	.	.	-16%	.	-27%	.
CC1CCN(CCC(=O)Nc2ccc(Cl)cc2)CC1	i	-16%	-2%	-15	-1%	-64*
Nc1nc(N=Nc2ccc(O)cc2)cc(=O)[nH]1	.	.	-29%	-22	0%	-90*
CC(C)N=c1scc(-c2ccco2)n1/N=C/c1ccc(O)c(O)c1	32µM*	0%	-64%	19	?	5
COc1ccc(C(O)c2nc(-c3ccccc3C)cs2)cc1 (configuration not stated)	i	10%	-2%	-12	3%	-95*
COc1ccc(-c2cc(C(F)(F)F)nc(NC3CCCC3)n2)cc1OC	i	1%	22µM*	6	-2%	11
Cn1c(=O)cc(OCCCC(=O)NCCN2CCN(c3ccccc3F)CC2)c2ccccc21	i	22%	0%	39*	-1%	?
CC(=O)N1N=C(c2ccc(C)o2)CC1c1ccc(Br)cc1 (configuration not stated)	i	61%	-10%	-17	-2%	29
